Source: PubChem (National Center for Advancing Translational Sciences (NCATS))
This is a sample that favours compounds with a hit; in the whole collection about 9.4% have one here.
SARS PLP yeast – blocks SARS-CoV papain-like protease in a yeast assay; S. cerevisiae expressing SARS-CoV PLpro, growth rescue; Potency, µM (doses to about 32.9 µM), for inactives: at the highest dose activity, positive = growth rescue, hits mostly activators; 330,000 compounds, 0.19% hits; AID 485353; calls by dose curve; further: 0% is about no effect; nearly all actives have a fitted effect of over 55% in size
Pf growth 48h – P. falciparum growth inhibition at 48 hours (one generation); Potency, µM (titrated, usually from 28.7 µM), for inactives: at the highest dose activity change, negative = inhibition, hits mostly inhibitors; 310,000 compounds, 5.9% hits; P. falciparum luciferase growth in erythrocytes, 48 h; AID 504832; further: on the % scale 0 is the no-effect control and ±100 the full control effect
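Parasite viability was followed by luminescence of a genomically integrated firefly luciferase. Cultures held 0.1% parasitemia at 2% hematocrit (final), incubated under 5% CO2 at 37 C.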
AMA1-RON2 inh – AMA1-RON2 (P. falciparum) interaction inhibition. AlphaScreen AMA1-biotinylated RON2 peptide binding. Potency, µM (series often up to 58.2 µM), for inactives: top-dose activity change, negative = inhibition, usual class: inhibitors. 360,000 compounds, 0.2% hits. AID 720542;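 further: 0% = vehicle wells and -100% = peptide control; nearly all actives have a fitted effect of over 45% in size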
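AMA1 (3D7) with his tag at 25 nM final met compounds first, then biotinylated RON2 peptide at 25 nM; detection used donor plus acceptor beads, 10 µg/mL apiece, read by AlphaScreen after 30 min at room temperature.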
Pf growth 96h – P. falciparum growth inhibition at 96 hours. P. falciparum luciferase reporter growth, 96 h. Potency, µM (titrated, usually from 28.7 µM), for the others: at the highest dose activity change, negative = inhibition, most hits filed as inhibitors. 320,000 compounds, 6.9% hits. AID 504834; further: on the % scale 0 is the no-effect control and ±100 the full control effect
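Cell-based qHTS: luciferase-tagged P. falciparum in erythrocytes (2% hematocrit, 0.05% parasitemia final) incubated with compounds for 96 hours, 37 C, 5% CO2; luciferase detection reagent then added and luminescence measured.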
* marks the source's active call; other numbers are inactive results; i = inactive; ? = inconclusive; / = not tested or not shown; [ ] = remark or other dose. Unless noted, the call rests on the fitted dose curve; in most records, active means well fitted curve in the direction sought with a large enough effect; inconclusive means small, poorly fitted or top-dose-only effect, or another doubt; inactive means no such curve, though single readings can be large; an effect the other way counts as inactive or inconclusive. Potency means the concentration at half of the fitted maximal effect.

SMILES	SARS PLP yeast	Pf growth 48h	AMA1-RON2 inh	Pf growth 96h
CCc1nc(CNC(=O)C2CCC(=O)N(CCc3cccc(F)c3)C2)no1 (configuration not stated)	1%	20%	5%	?
Cc1cccc(Nc2nc(N)nc(CN3CCN(c4ccc(F)cc4)CC3)n2)c1	1%	?	-13%	10µM*
Cn1c2ccccc2c2n[nH]c(=O)nc21	1%	8%	-2%	?
O=C(NCc1ccccn1)c1ccccc1Cl	-2%	13%	57%	/
CCOC(=O)c1csc(NC(=O)CSc2nnc(C3CC3)n2C)n1	4%	-12%	29%	?
O=C(NCCn1ccc2ccccc21)c1ccc(S(=O)(=O)N2CCCCC2)cc1	-17%	12µM*	-18%	?
CCCCn1c(=N)n(CC(O)COc2ccccc2)c2ccccc21 (configuration not stated)	4%	5.2µM*	5%	?
O=S1(=O)CC(O)C(Nc2ccc(Cl)cc2)C1 (configuration not stated)	14%	10%	7%	3.7µM*
CN(C)C(CNC(=O)CSc1nc2sc3c(c2c(=O)n1C)CCCC3)c1ccccc1 (configuration not stated)	3%	?	38%	12µM*
CC1(CSc2ccccc2)CC(=O)N1 (configuration not stated)	/	/	4%	/
C/C(=C/c1ccccc1)C(=O)N1CC(C)OC(C)C1 (configuration not stated)	0%	-7%	-1%	25%
CCOc1ccc(OCC)c(NC(=O)C2CCCN2S(=O)(=O)c2cccc3cccnc23)c1 (configuration not stated)	4%	/	-9%	?
Cn1c(=O)c2c(ncn2CC(=O)Nc2nc3ccc(F)cc3s2)n(C)c1=O	4%	20%	1%	/
COC(=O)CC(c1ccc(F)cc1)n1c(C)ccc1C (configuration not stated)	-3%	?	-5%	13µM*
O=C(Nc1cc(Cl)ccc1Cl)C1CCCO1 (configuration not stated)	-5%	-10%	-8%	19%
COC(=O)c1cc(NC(C)=O)ccc1N1CCOCC1	2%	24%	-3%	439%
O=C(C1CCCN(c2ncnc3c2nc2n3CCCCC2)C1)N1CCN(c2ccc(Cl)cc2)CC1 (configuration not stated)	-12%	12µM*	-11%	-15%
COc1ccc(CNC(=O)c2c([S-])n(-c3ccc(C)cc3)c3cccc[n+]23)cc1	2%	?	-20%	10µM*
COc1cccc(C(O)C2OC(=O)c3ccccc32)c1OC (configuration not stated)	/	/	5%	/
CCOc1ncccc1C(=O)Nc1cccc(S(=O)(=O)N2CCCCC2)c1	-2%	?	2%	7.4µM*
Cc1ccccc1OCCNC(=O)/C=C/c1ccccc1	17%	-9%	-6%	188%
CCc1ccc2[nH]c(=O)c(CN(Cc3ccc(OC)cc3)Cc3nnnn3CCOC)cc2c1	5%	1.9µM*	4%	?
CC(C)(C)c1ccc(/C=N/NC(=S)NC2CCCCC2)cc1	20µM*	?	31%	?
CCN(CC)S(=O)(=O)c1ccc(NC(=O)c2ccc(NS(C)(=O)=O)cc2)cc1	1%	-18%	-2%	/
CC1(C)SC2c3ccccc3C(=O)N2[C@@H]1C(=O)NC1CC1 (some centres not stated)	-5%	-1%	1%	26%
SMILES	SARS PLP yeast	Pf growth 48h	AMA1-RON2 inh	Pf growth 96h
O=C(CCCl)Nc1nc2c(s1)CCc1ccccc1-2	-13%	?	-21%	2.1µM*
COc1ccccc1/C=N/n1cnnc1	-3%	36%	-2%	/
CO[C@H]1[C@H](O[C@H]2O[C@@H](C)[C@@H](O[C@@H]3C[C@](C)(O)[C@H](OC(=O)CC(C)C)[C@H](C)O3)[C@@H](N(C)C)[C@@H]2O)[C@@H](CC=O)C[C@@H](C)[C@@H](O)/C=C\C=C/C[C@@H](C)OC(=O)C[C@H]1OC(C)=O	/	4.5µM*	/	0.41µM*
CCCC(C(=O)NCc1ccco1)N(Cc1ccco1)C(=O)CNS(=O)(=O)c1ccccc1 (configuration not stated)	-5%	-7%	6%	?
CCOCCCNS(=O)(=O)c1ccc(NC(=O)N2c3ccccc3Sc3ccccc32)cc1	-7%	?	-24%	12µM*
CN(Cc1ccccc1)C(=O)CCCn1c(=O)[nH]c2cc(Cl)ccc2c1=O	-4%	/	4%	15µM*
c1ccc(CNn2nnnc2-c2ccccc2)cc1	/	2%	-2%	-94%
COC(=O)C1C(c2ccc(OC)c(OC)c2)NC(c2ccc(OC)c(OC)c2)C(C(=O)OC)S1(=O)=O (configuration not stated)	8%	-20%	-9%	?
COC(=O)C1=C(C)N(C)C(C)=C(C(=O)OC)C1c1ccc(Cl)cc1	2%	?	0%	10µM*
CCCC(NC(=O)CCl)c1ccccc1 (configuration not stated)	26%	9.3µM*	-8%	?
Cc1cccc(C(=O)OCC(=O)N2CCCCCC2)c1O	2%	i	0%	i
CCOC(=O)C(C(=O)Nc1nc2ccccc2s1)C1CCCCC1 (configuration not stated)	-9%	?	-4%	152%
CCCn1c(=O)c2c(C(=O)OCC)cc(-c3ccco3)nc2n(CCC)c1=O	-2%	/	1%	1.5µM*
N=c1c2c(-c3ccccc3)c(-c3ccccc3)oc2ncn1CCCN1CCOCC1	0%	13µM*	-18%	12µM*
O=C(CN1CCN(CCN2C(=O)c3cccc4cccc(c34)C2=O)CC1)c1ccc(Cl)cc1	-17%	?	/	?
O=C(CN1CCOCC1)N/N=C/c1cc2ccccc2nc1Cl	0%	24%	108%	1.5µM*
Cc1ccccc1NS(=O)(=O)c1ccc2[nH]cc(C(=O)NC3CCCCC3)c(=O)c2c1	-5%	12µM*	/	12µM*
COc1ccc(CCNC(=O)c2cc3c(=O)n4cccc(C)c4nc3n(Cc3ccncc3)c2=N)cc1	-2%	-15%	/	/
CCn1c(=O)cc(SCC(=O)N2CCN(C(=O)c3ccco3)CC2)c2ccccc21	4%	-14%	-2%	5.9µM*
COc1ccc(NC(=O)CN2CCN(C(=O)N3CCOCC3)CC2)cc1	-3%	12%	-12%	2.3µM*
CCN1CCN(CCOCCOc2ccccc2-c2ccccc2)CC1	-1%	-29%	/	?
CCOc1ccc(C(=O)Nc2ccc(N3CCN(C)CC3)cc2)cc1[N+](=O)[O-]	1%	?	-8%	0%
COc1ccc(C)cc1NC(=O)C(OC(=O)c1ccc([N+](=O)[O-])o1)c1ccccc1 (configuration not stated)	-22%	-7%	-17%	15%
CC(C)C1Nc2c(O)cc(Cl)c([N+](=O)[O-])c2C2C=CCC21 (configuration not stated)	-7%	-4%	21%	-8%
CNC(=O)/C(=N\O)c1ccccc1	2%	46%	/	9.3µM*
O=C(OCc1cc(=O)oc2cc(O)ccc12)c1cc(S(=O)(=O)N2CCOCC2)ccc1F	2%	28%	-1%	3%
Cn1nnnc1Sc1ncnc2scc(-c3ccc[nH]3)c12	-4%	10µM*	/	?
CC1=C(C(=O)OC(C)C)C(c2ccc(O)cc2)NC(=O)N1 (configuration not stated)	?	-9%	-1%	?
COc1ccc(NC(=S)N(CCCN2CCOCC2)Cc2cn(C)c3ccccc23)cc1OC	4%	?	-11%	4.1µM*
